# Assay outcomes: PubChem, National Center for Advancing Translational Sciences (NCATS)
# ELG1 genotoxic: induces genotoxicity in HEK293T cells with luciferase-tagged ELG1 | Potency, µM (series often up to 46 µM), inactives show at the top dose activity change, positive = activation, actives largely listed as activators | HEK293T ELG1-luciferase reporter, luminescence, 16 h | 1.3% of 330,000 active | AID 504466; further: % of control where 0% means no effect; nearly all actives have a fitted effect of over 60% in size
#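 Step 1: seed 2,000 HEK293T ELG1-luciferase cells per well. Step 2: add compound or DMSO, incubate 16 hr at 37 °C. Step 3: ONE-Glo, 30 min at room temperature, read luminescence.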
# NPC1 prom act: NPC1 promoter activation | Huh7 NPC1 promoter luciferase reporter, 24 h | Potency, µM (titrated, usually from 9.22 µM), without a hit: at the highest dose activation, hits mostly activators | 2.4% of 320,000 active; further: % of control where 0% means no effect; nearly all actives have a fitted effect of over 60% in size
#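 Compounds in DMSO were transferred onto Huh7 NPC1-luciferase reporter cells pre-incubated 2 h; after 24 h at 37 °C, Amplite reagent was dispensed and luminescence recorded 10 min later.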
# SMN2 splice enh: increases expression of the SMN2 splice variant; 2.8% of 210,000 active; HEK293 SMN2-luciferase splicing reporter, luminescence, 30-36 h; Potency, µM (highest dose often 46.1 µM), without a hit: at the highest dose activity change, positive = activation, hits mostly activators; further: % of control where 0% means no effect; nearly all actives have a fitted effect of over 55% in size
#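 qHTS luciferase splicing reporter: luminescence rises when SMN2 exon 7 is included in transfected HEK293 cells. Compound exposure lasted 30-36 h at 37C, with 4.5 mM final sodium butyrate as control, followed by a ONE-Glo read.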
# ELG1 DNA repair: inhibitors of ELG1-dependent DNA repair in HEK293T cells. 2.3% of 330,000 active. AID 504467. Potency, µM (titrated, usually from 46.1 µM), without a hit: top-dose activity change, negative = inhibition, actives largely listed as inhibitors. HEK293T ELG1-luciferase reporter, luminescence, 16 h; DNA damage induced by 5-fluorouridine; further: on the % scale 0 is the no-effect control and ±100 the full control effect; nearly all actives have a fitted effect of over 55% in size
#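 Quantitative HTS, concentration-response format. 2,000 cells/well co-treated with 5-fluorouridine and compound, 16 hr in 5% CO2 at 37 °C; ONE-Glo luminescence read after 30 min.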
# FLuc modulator: counter-screen for miR-21 project: firefly luciferase inhibitors or activators; P08659; purified FLuc, Km substrates, luminescence inhibition; Potency, µM (top dose mostly 57.5 µM), for the others: top-dose activity change, negative = inhibition, actives largely listed as inhibitors; 6.9% of 360,000 active;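 further: plate controls were vehicle for no effect and reference inhibitor for full effect; nearly all actives have a fitted effect of over 55% in size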
# Target sequence (P08659 whole entry, looked up): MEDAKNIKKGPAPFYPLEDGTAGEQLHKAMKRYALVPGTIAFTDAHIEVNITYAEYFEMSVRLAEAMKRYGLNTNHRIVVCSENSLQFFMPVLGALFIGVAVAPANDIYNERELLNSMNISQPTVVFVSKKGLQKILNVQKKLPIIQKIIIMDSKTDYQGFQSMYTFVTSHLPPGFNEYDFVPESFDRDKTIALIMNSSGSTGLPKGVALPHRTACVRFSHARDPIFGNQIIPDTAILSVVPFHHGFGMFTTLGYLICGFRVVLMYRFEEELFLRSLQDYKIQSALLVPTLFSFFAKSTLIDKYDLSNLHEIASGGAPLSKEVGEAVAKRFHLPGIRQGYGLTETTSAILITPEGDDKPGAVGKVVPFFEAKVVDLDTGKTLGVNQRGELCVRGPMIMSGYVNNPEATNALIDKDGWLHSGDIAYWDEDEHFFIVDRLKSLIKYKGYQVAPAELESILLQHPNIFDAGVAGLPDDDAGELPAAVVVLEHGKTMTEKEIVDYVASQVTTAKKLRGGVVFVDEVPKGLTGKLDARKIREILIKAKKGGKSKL
#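 Purified P. pyralis luciferase (10nM final) with 10uM D-luciferin and 10uM ATP (Km levels) in 50mM Tris acetate pH 7.5, 10mM Mg acetate, 0.01% Tween-20, 0.05% BSA; qHTS 6-point titration, ~60 µM downward; luminescence read.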
# Rab9 promoter act: activates the Rab9 promoter; AID 485297; Potency, µM (titrated, usually from 9.22 µM), for the others: at the top dose activation, negative = inhibition, actives largely listed as activators; Huh7 Rab9 promoter-luciferase reporter, luminescence, 24 h; 2.8% of 320,000 active; further: % of control where 0% means no effect; nearly all actives have a fitted effect of over 60% in size
#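 Rab9 promoter-driven luciferase in stably transfected Huh7 cells; 1500 cells/well rested 2 h, exposed to compound in DMSO for 24 h at 37 °C, 5% CO2. Luminescence read 10 min after adding luciferase reagent at ambient temperature.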
# The depositor's hits bear a star; ? = inconclusive; · = no result given; [ ] = remark or other dose. In the library only some 9.2% were active in any assay of this set; here they are far more common. The call rests on the fitted dose curve; in most records, active means well fitted curve in the direction sought with a large enough effect; inconclusive means small, poorly fitted or top-dose-only effect, or another doubt; inactive means no such curve, though single readings can be large; an effect the other way counts as inactive or inconclusive. Potency means the concentration at half of the fitted maximal effect.
SMILES,ELG1 genotoxic,NPC1 prom act,SMN2 splice enh,ELG1 DNA repair,FLuc modulator,Rab9 promoter act
COc1cc(C)ccc1OCCOc1c(C)cccc1Cl,13.5%,16.6%,-11.0%,?,26.9µM*,?
CC(C)(C)c1ccc(OCC(=O)NNC(=S)NC(=O)c2ccccc2[N+](=O)[O-])c(Br)c1,3.7%,1.0%,·,5.4%,26.9µM*,-1.7%
O=C(/C=C/c1ccc(Cl)cc1Cl)n1cccn1,16.5%,-1.1%,15.4%,11.0%,3.79µM*,-1.4%
COc1ccc(/C(C)=N/NC(=O)c2ccccc2OCc2ccccc2)c(OC)c1,?,?,12.6µM*,?,19µM*,?
CN(Cc1ccccc1F)C(=O)CCNC(=O)c1ccc(C(C)(C)C)cc1,1.6%,1.2%,·,?,-21.9%,-2.3%
Cc1nc(OCC(C)C)c2sc3nc4c(cc3c2n1)COC(C)(C)C4,?,1.78µM*,·,?,9.53µM*,1.41µM*
CCN(CC(=O)Nc1ccc2c(c1)OCCO2)C(=O)/C=C/c1ccc(OC)cc1OC,?,13.5%,·,21.9%,15.1µM*,18.3%
Cc1ccc(-n2cc(CN3CCCN(C=O)CC3)c(-c3ccc(F)cc3)n2)cc1,-1.2%,-4.3%,·,23.1µM*,?,-3.1%
COCCn1c(CCC(=O)Nc2ccc(OC)c(OC)c2)nc2cccnc21,·,·,1.3%,·,-0.8%,·
C(=N\Nc1ccc2nncn2n1)/c1ccccn1,?,-1.3%,·,5.8µM*,-3.0%,-1.8%
CC(C)(C)OC(=O)N1CCC(c2c(C(=O)NCCN3CCOCC3)cnn2-c2ccc(F)cc2F)CC1,·,·,·,·,-1.3%,·
CN(N=Nc1ccc([N+](=O)[O-])cc1)c1ccccc1,?,3.98µM*,20µM*,?,5.36µM*,?
CCOc1cccc2cc(-c3csc(NC(=O)CCC(=O)NCCCN4CCC(C)CC4)n3)c(=O)oc12,10.3µM*,27.0%,8.91µM*,?,16.9µM*,3.98µM*
COc1ccc2nc(Nc3ccccc3OC)sc2c1,?,1.12µM*,2.82µM*,?,0.477µM*,0.355µM*
O=S(=O)(Nc1ccc2c(c1)OCO2)c1cccs1,-1.8%,0.1%,-3.2%,-0.9%,-2.9%,2.0%
COc1ccc(OC)c(/C=N/NC(=O)c2ccc(=O)[nH]n2)c1,-0.6%,-0.3%,·,?,2.1%,4.9%
Cc1cc(Cl)nc(-c2ccccc2)n1,1.2%,-2.7%,·,-12.3%,3.9%,-1.7%
Cc1ccc(-c2cc(-c3ccccc3C)[nH]n2)c(O)c1,?,3.98µM*,-40.8%,?,10.7µM*,3.55µM*
O=C(Nc1ccc(Cl)cc1)Nc1cc([N+](=O)[O-])ccc1F,-12.7%,0.9%,-16.2%,13µM*,?,-0.6%
CC1CN(c2cc(-c3ccccc3)c3ccccc3n2)CC(C)O1 (stereo not given),-3.8%,0.6%,-28.5%,-5.6%,4.0%,-4.3%
COc1cc(C2C(=O)N(C3CCCCC3)CC(=O)N2C2CCCC2)ccc1OC(C)C (stereo not given),·,·,·,·,-9.6%,·
Cc1csc(C(C#N)C(=O)c2cc3ccccc3o2)n1 (stereo not given),?,2.82µM*,11.2µM*,?,1.35µM*,2.82µM*
COc1cc(-c2nnc(SCCOc3ccc(Cl)cc3)o2)cc(OC)c1OC,·,·,·,·,5.1%,·
COc1ccc(OCc2cc(C(=O)N3CCCCCCC3)no2)c(Cl)c1,?,23.9%,·,?,?,22.5%
O=C(CC1CCCCC1)Nc1nc2ccccc2s1,?,1.78µM*,11.2µM*,?,?,1.58µM*
SMILES,ELG1 genotoxic,NPC1 prom act,SMN2 splice enh,ELG1 DNA repair,FLuc modulator,Rab9 promoter act
COc1cc(C(C)=O)ccc1OCC(=O)Nc1ccccc1N1CCCCC1,-43.2%,-12.0%,·,5.17µM*,2.8%,0.8%
O=c1oc2ccc(Cl)cc2cc1-c1nc(-c2cccs2)no1,·,·,·,·,2.5%,·
COc1ccc(NC(=O)c2cc(-c3ccc(OC)c(OC)c3)on2)cc1OC,1.8%,-0.9%,3.3%,13.4%,0.1%,10.9%
Cc1cc(/C=C2\NC(=S)NC2=O)c(C)n1-c1cccnc1,9.6%,20.6%,·,?,9.53µM*,?
CCc1ccc(NC(=O)c2ccc(F)c(S(=O)(=O)N(C)C3CCCCC3)c2)cc1,·,·,·,·,-1.8%,·
Cc1nc2sc3c(c2c(=N)n1N)CCCC3,0.0%,-7.6%,-6.7%,-1.8%,-4.0%,-10.0%
O=C1CCCC/C1=C\Nc1ccccc1C(=O)O,3.3%,-2.8%,-5.8%,-2.0%,-14.5%,2.1%
CC(C)CN1C(=O)c2ccc(C(=O)Nc3ccncc3)cc2C1=O,-4.1%,-11.6%,-12.1%,?,-8.6%,-4.7%
CC(C)(C)c1ccc(C(=O)Nc2cc(-c3nc4ccccc4o3)ccc2Cl)cc1,·,·,-3.6%,·,0.2%,·
CS(=O)(=O)N(CCCC(=O)N1CCCCCC1)c1cccc(Cl)c1,-26.3%,1.7%,·,9.6%,5.9%,-4.9%
COc1ccccc1C(=O)NCC(=O)N/N=C/c1cc(Br)ccc1OCc1ccccc1,-14.8%,1.3%,3.7%,7.31µM*,7.7%,-4.2%
COCCNC(=O)c1cccc(S(=O)(=O)N2CC3(C)CC2CC(C)(C)C3)c1 (stereo not given),-1.1%,-1.9%,·,3.4%,-5.7%,-4.0%
COc1ccc2nc(SCC(N)=O)[nH]c2c1,0.5%,0.5%,18.3%,18.8%,-6.3%,-3.9%
Cc1ccsc1CN1CCc2nc(Nc3ccccc3)ncc2C1,·,·,·,·,12µM*,·
CC(C)C(=O)O/N=C(\N)c1ccccn1,2.9%,2.8%,6.0%,24.4%,-5.1%,-0.8%
Nc1ccc(N=Nc2ccc(N)cc2)cc1,?,?,14.1µM*,?,7.57µM*,?
COc1ccccc1Cn1c(/C=C/c2ccccc2)nc2ccccc21,15.7%,18.2%,?,?,3.01µM*,?
Cc1nn(-c2ccccc2)c(Cl)c1/C=N/NC(=O)OC(C)(C)C,8.6%,2.82µM*,17.8µM*,?,15.1µM*,2µM*
COc1ccc(N(CC(=O)NC2CC3CCC2C3)S(=O)(=O)c2ccccc2)cc1Cl (stereo not given),-5.5%,5.3%,·,5.7%,3.0%,-3.9%
CCCCN1CC(=O)N2[C@H]3c4cc(Br)ccc4OC[C@@H]3[C@H](C(=O)OCC)[C@]2(C)C1=O,-0.3%,-3.2%,·,-21.9%,4.3%,-7.2%
O=C(NCc1cccs1)c1cc2ccccc2o1,14.9%,23.0%,7.3%,?,19µM*,4.2%
CCOc1ccc(CC(=O)NCc2ccc3c(c2)CCN3C(=O)c2ccc(F)cc2)cc1OCC,·,·,·,·,-13.9%,·
